Here are results for 39 compounds from PubChem BioAssay (NCI).

Each structure is given as a SMILES string. About 83,000 compounds went through this panel and 20% of them were active in at least one assay; those are over-represented in the sample as a whole.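 Single-dose data. Exposure time 48 hours. Values below 10 considered active.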 A number with no mark means an inactive call. Active and inactive are the calls of the source.

The subject of this assay is HL-60(TB) leukemia. Kind of assay: NCI-60 one-dose screen, 48 h (100 = growth as untreated, 0 = no growth, -100 = all killed). To be noted: 10 µM unless noted.
Take `COc1ccc(Cn2cc3c(c2-c2cc(OC)c(OC)c(OC)c2)CCc2c(CN4CCOCC4)noc2-3)cc1`: the growth is 1.3% (active).

Regarding `COc1ccc(C2c3sc4c(C)cccc4c3Oc3nc(CC(=O)Nc4ccccc4)[nH]c(=O)c32)cc1` (centres undefined), the growth is 146%.

In the case of `CCc1ccc(NC(=O)N[C@@H](Cc2cccc(F)c2)C(=O)N[C@@H]2C(=O)N3CCC[C@H]3C(=O)N3CCCC[C@H]3C(=O)N[C@@H](C)C(=O)N3C[C@H](C)C[C@H]3C(=O)O[C@H]2C)c(F)c1`, the growth is 8.27% (active).

Consider `O=C1[C@@H]2Cc3c([nH]c4ccccc34)[C@@H](c3ccc(Cl)cc3)N2C(=O)CN1C1CCN(Cc2c(F)cccc2F)CC1`, for which the growth is 0.352% (active).

`O=C(NNc1nc2cc(F)c(F)cc2n2cccc12)c1ncccn1`: the growth is 2.19% (active).

For the compound `Cc1ccc(CSc2nc(-c3ccc(Cl)cc3)c(C#N)c(N3CCNCC3)n2)cc1`, the growth is 43.3%.

As for `COc1cc2oc(-c3cccc(NC(=O)c4cc(N)ccc4Cl)c3)cc(=O)c2c(OC)c1OC`, the growth is 99.7%.

Consider `c1cc(-c2nc3ccc4[nH]ncc4c3c3c2CCCC3)[nH]n1`, for which the growth was 80.8%.

`CC(C)(C)c1cc(NC(=O)Nc2ccc(-c3cn4c5c(sc4n3)CCc3cn(CCCN4CCCCC4)cc3-5)cc2)no1`: the growth is -18.9% (active).

Regarding `NS(=O)(=O)c1ccc(Nc2nc(N/N=C/c3c[nH]c4ccccc34)nc(Nc3ccccc3)n2)cc1`, the growth was 34.4%.

Take `Cc1[nH]c(C(=O)Nc2ccc(C(=O)NCC3CCNCC3)cc2OC(C)C)c(Cl)c1Cl`: the growth is 73.1%.

For the compound `NS(=O)(=O)c1ccc(Nc2nc(N/N=C/C=C/c3ccccc3)nc(Nc3ccccc3)n2)cc1`, the growth is 38.6%.

As for `CC(=O)Nc1nc(C)c(-c2csc(Nc3ccccc3)n2)s1`, the growth is 33.6%.

Turning to `C#C[C@]1(O)CC[C@H]2[C@@H]3CC=C4c5sc(N6CCN(C)CC6)nc5CC[C@]4(C)[C@H]3CC[C@@]21C`, the growth is 6.2% (active).

For `CCOC(=O)c1c(Nc2ccccc2)nn2c(N)c(C#N)c(-c3ccc(OC)cc3)nc12`, the growth was 112%.

As for `COc1ccc(C2CC(c3cccc(Nc4nc(Cl)nc5cc(OC)c(OC)cc45)c3)=Nc3c(N)nc(N)nc3N2)cc1` (centres undefined), the growth is 47.4%.

On to `COc1ccc(NC(=O)CCCCCCNC(=O)C(O)(O)C(F)(F)F)cc1`, for which the growth is 11.3%.

Turning to `CC1=C(C)C(=O)C(Nc2cccc(C(=O)OC(C)(C)C)c2)=CC1=O`, the growth was 71%.

`CC(=O)Oc1ccccc1C(=O)Nc1cc(C(C)C)ccc1C`: the growth was -28.4% (active).

As to `CC1(C)CC[C@]2(CN)CC[C@]3(C)C(=CC[C@@H]4[C@@]5(C)CCCNC(C)(C)[C@@H]5CC[C@]43C)[C@H]2C1`, the growth was 87%.

Regarding `C=C(C)[C@@H]1CC[C@]2(C(=O)N3CCN(C)CC3)CC[C@]3(C)[C@H](CC[C@@H]4[C@@]5(C)CC[C@H](OP(=O)(OCC)OCC)C(C)(C)[C@@H]5CC[C@]43C)[C@@H]12`, the growth is 42.2%.

With `O=C1Nc2cc(Cl)ccc2/C1=C\c1ccc(OCc2ccccc2)cc1`, the growth is 113%.

With `C=C(C)[C@@H]1CC[C@]2(COC)CC[C@]3(C)[C@H](CC[C@@H]4[C@@]5(C)CCCNC(C)(C)[C@@H]5CC[C@]43C)[C@@H]12`, the growth was -69.2% (active).

Take `CN1CCN(CCNc2nc(-c3cccc(NS(=O)(=O)c4cccc5c(N(C)C)cccc45)c3)cs2)CC1`: the growth is 45%.

Regarding `N#Cc1cn(Cc2ccc(Cl)cc2Cl)c(C(=O)c2ccc(Br)cc2)c1N`, the growth is 96.6%.

Regarding `Cc1nn(-c2ccccc2)c2ncnc(N/N=C/c3ccccc3)c12`, the growth was 91.5%.

Take `CCn1c2ccccc2c2cc(-n3nncc3-c3ccccc3)ccc21`: the growth was 3.73% (active).

For the compound `O=C1c2c(c3c4cccnc4[nH]c3c3ccc4ccccc4c23)C(=O)N1CCN1CCOCC1`, the growth is 42.2%.

`COC(=O)CCSC1=C(C)C(=O)c2ccccc2C1=O`: the growth is 34.9%.

As for `C=C(C=O)[C@@H]1CC[C@]2(C(=O)O)CC[C@]3(C)C(CC[C@@H]4[C@@](C)(CCC#N)[C@H](C(=C)C=O)CC[C@]43C)[C@@H]12` (some centres undefined), the growth is 2.63% (active).

With `CCCCCc1ccc(S(=O)(=O)Nc2cc(-c3csc(NC(=O)CN4CCN(CCO)CC4)n3)ccc2OC)cc1`, the growth was -40.5% (active).

Consider `c1n[nH]cc1-c1nc2ccc3[nH]ncc3c2c2c1CCCC2`, for which the growth is 22.5%.

Consider `O=C(Nc1ccc(Cl)cc1)Nc1nc2ccc([N+](=O)[O-])cc2s1`, for which the growth was -51% (active).

Take `Nc1nc(N)c2c(n1)NC(c1ccccc1)CC(c1ccc(Nc3nc(NCCO)nc(Nc4ccc(Cl)cc4)n3)cc1)=N2` (centres undefined): the growth was 2.55% (active).

In the case of `Cc1cc(F)cc(NS(=O)(=O)c2ccc(-c3cnc(C4CC4)o3)cc2)c1`, the growth was 1.67% (active).

On to `Clc1ccc2[nH]cc(-c3cncn3CCc3ccc4c(c3)OCO4)c2c1`, for which the growth is 52.1%.

As for `CC(=O)Nc1cccc(Nc2nc(N[C@@H](C)c3ccccc3)c3ccccc3n2)c1`, the growth was -50.7% (active).

In the case of `O=C(NNc1nc2cc(F)ccc2n2cccc12)c1ccncn1`, the growth was -4.33% (active).

For the compound `O=C(CN1C(=O)S/C(=C\c2ccccc2)C1=O)Nc1ccc(C(=O)/C=C/c2cc3ccccc3nc2Cl)cc1`, the growth was 80.2%.
